Results taken from ChEMBL document CHEMBL4513146, “CO-ADD screening of Karazin Kharkiv National University (Ukraine) compounds”.
Potency and affinity values are given separately.

Tests used:
Klebsiella pneumoniae = settings: Concentration 32 ug.mL-1;; ASSAY_TEST Inhibition of Bacterial Growth; detection method Absorption (OD600); MEDIA CAMHB; plate type 384well; NBS; CORNING #3640; time 18 hr
Candida albicans = settings: Concentration 32 ug.mL-1; ASSAY_TEST Inhibition of Fungal Growth; detection method Absorption (OD530)
Cryptococcus neoformans = settings: Concentration 32 ug.mL-1; ASSAY_TEST Inhibition of Fungal Growth; detection method Resazurin; Absorption (OD600-OD570); plate type 384well; NBS; CORNING #3640

SMILES	Inhibition (Klebsiella pneumoniae)	Inhibition (Candida albicans)	Inhibition (Cryptococcus neoformans)
Cc1ccc(-c2cc3c4nnc(SCC(=O)Nc5cccc(Br)c5)n4ccn3n2)cc1	4.45%	7.43%	-29.25%
CCOc1ccc(-n2ccn3c(SCC(=O)Nc4cc(Cl)ccc4OC)nnc3c2=O)cc1	12.81%	1.86%	-5.56%
O=C(CCc1nnc2c3cc(-c4ccccc4)nn3ccn12)N1CCN(C(=O)c2ccco2)CC1	11.67%	2.11%	-4.62%
Cc1nnc2ccc(S(=O)(=O)N(Cc3ccc(Cl)cc3)c3cccc(F)c3)cn12	9.13%	3.61%	-11.42%
Cc1ccc(NC(=O)Cn2nc3ccc(SCc4ccc(Cl)cc4)nn3c2=O)c(C)c1	5.23%	4.69%	-27.61%
COc1ccc(-c2cc3c4nn(CC(=O)Nc5cc(C)ccc5C)c(=O)n4ccn3n2)cc1	11.61%	0.97%	-22.77%
O=C(CSc1nnc2c(=O)n(-c3ccc(Br)cc3)ccn12)c1c[nH]c2ccccc12	21.01%	3.35%	-16.54%
COc1cccc(-c2nc(CSc3nc4ccccc4n4c(C(C)C)nnc34)c(C)o2)c1OC	2.62%	-0.24%	-8.54%
CCOc1ccc(-n2ccn3c(SCC(=O)c4ccc(C)cc4)nnc3c2=O)cc1	10.63%	1.13%	-5.35%
CCN(CCCNC(=O)CCc1nnc2ccc(-c3ccccc3)nn12)c1ccccc1	9.95%	3.75%	-0.38%
O=C(Cn1nc2c(N3CCOCC3)nccn2c1=O)Nc1ccc(Br)cc1F	9.99%	1.73%	-5.04%
CC(C)c1nnc2c(SCC(=O)Nc3ccc(Cl)cc3C(F)(F)F)nc3ccccc3n12	1.04%	3.28%	-8.02%
Cc1cc(C)c(NC(=O)CSc2nnc3ccc(C(=O)Nc4cccc(F)c4)cn23)c(C)c1	4.12%	1.89%	-5.55%
Cc1ccc(-c2cc3c4nn(CC(=O)Nc5ccc(F)cc5)c(=O)n4ccn3n2)cc1C	-3.72%	22.53%	-20.65%
O=C(Cn1nc2ccc(SC3CCCCC3)nn2c1=O)Nc1ccc2c(c1)OCO2	-18.44%	1.48%	-3.38%
COc1ccc(NC(=O)c2ccc3nn(CC(=O)Nc4ccc(C(C)=O)cc4)c(=O)n3c2)cc1	4.63%	12.89%	-6.52%
CC(C)NC(=O)Cn1nc2n(Cc3ccco3)c(=O)c3sccc3n2c1=O	9.3%	0.87%	-5.24%
CCCCOc1ccc(-c2cc3c4nnc(SCC(=O)Nc5ccc(CC)cc5)n4ccn3n2)cc1	9.73%	2.18%	-11.7%
CCOc1ccc(-c2nc(CSc3nc4ccccc4n4c(C(C)C)nnc34)c(C)o2)cc1	2.25%	-0.51%	-14.56%
Cc1ccc(Sc2nccn3c(=O)n(CC(=O)N4CCN(c5ccccc5)CC4)nc23)c(C)c1	2.5%	3.52%	-7.85%
CCOc1ccc(NC(=O)Cn2nc3c(Oc4ccc(C)cc4)nccn3c2=O)cc1	5.41%	0.26%	-8.36%
COc1cccc(NC(=O)Cn2nc3c(Oc4ccccc4)nccn3c2=O)c1	-9.5%	1.78%	-2.51%
Cc1ccc(NC(=O)Cn2nc3ccc(SC(C)(C)C)nn3c2=O)c(Cl)c1	7.92%	7.14%	-20.56%
COc1ccc(N2CCN(C(=O)Cn3nc4ccc(S(=O)(=O)C(C)(C)C)nn4c3=O)CC2)cc1	18.13%	-0.23%	-28.46%
COc1cccc(NC(=O)Cn2nc3c(Sc4ccccc4)nccn3c2=O)c1	2.45%	7.99%	-6.51%
O=c1c2sccc2n2c(=O)n(Cc3ccc(Cl)cc3)nc2n1Cc1cccs1	-1.66%	32.28%	-17.8%
COc1cccc(CNC(=O)CSc2nnc3c(=O)n(-c4ccccc4)ccn23)c1OC	8.24%	-1.2%	-16.17%
